Sampled rows, rich in hits. Any-hit rate of the full collection: about 10%.
HP1b binding inh: HP1-beta chromodomain-methylated histone interaction inhibition; AlphaScreen HP1-beta / biotin-H3K9me3 peptide binding; P83916; Potency, µM (series often up to 114 µM), inactives show top-dose activity change, negative = inhibition, hits mostly inhibitors; AID 540317; 390,000 tested, 0.56% active; also: potency is read from the fitted curve at half-maximal effect; nearly all actives have a fitted effect of over 70% in size
Target sequence (P83916 whole entry, looked up): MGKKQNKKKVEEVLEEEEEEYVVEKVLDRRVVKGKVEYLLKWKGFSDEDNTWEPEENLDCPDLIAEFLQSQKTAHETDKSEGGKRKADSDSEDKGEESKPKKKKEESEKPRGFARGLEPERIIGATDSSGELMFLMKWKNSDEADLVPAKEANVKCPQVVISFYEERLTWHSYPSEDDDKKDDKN
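Compound inhibition of the preformed complex between 50 nM HP1-beta and 50 nM biotinylated H3K9me3 peptide was read by AlphaScreen. Buffer was PBS pH 7.4 with 0.01% Tween-20. Incubations ran 30 min at room temperature, with 10 ug/mL donor/acceptor beads.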
BAZ2B block: inhibitors of human BAZ2B bromodomain. Q9UIF8. AlphaScreen BAZ2B-H3K14Ac peptide displacement. Potency, µM (doses to about 114 µM), for inactives: top-dose activity change, negative = inhibition, actives largely listed as inhibitors. 360,000 tested, 4.4% active; also: potency is read from the fitted curve at half-maximal effect; % is scaled to controls: 0 for no effect and ±100 for the full control effect; nearly all actives have a fitted effect of over 60% in size
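BAZ2B 50 nM plus b-H3(5-23)K14Ac 50 nM, PBS pH 7.4/0.01% Tween-20, 30 min RT; compound added (max 110 uM), 30 min RT; streptavidin donor/Ni-chelate acceptor beads 10 ug/mL final, 20 min dark; AlphaScreen read.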
G9a block: G9a (human) methyltransferase inhibition; AID 504332; 350,000 tested, 8.8% active; Potency, µM (doses to about 102 µM), for inactives: at the top dose activity, negative = inhibition, most hits filed as inhibitors; G9a H3K9 monomethylation, AlphaScreen, 2 h; Q96KQ7; also: potency is read from the fitted curve at half-maximal effect; % is scaled to controls: 0 for no effect and ±100 for the full control effect; nearly all actives have a fitted effect of over 75% in size
Target sequence (Q96KQ7 913-1193 limits assumed): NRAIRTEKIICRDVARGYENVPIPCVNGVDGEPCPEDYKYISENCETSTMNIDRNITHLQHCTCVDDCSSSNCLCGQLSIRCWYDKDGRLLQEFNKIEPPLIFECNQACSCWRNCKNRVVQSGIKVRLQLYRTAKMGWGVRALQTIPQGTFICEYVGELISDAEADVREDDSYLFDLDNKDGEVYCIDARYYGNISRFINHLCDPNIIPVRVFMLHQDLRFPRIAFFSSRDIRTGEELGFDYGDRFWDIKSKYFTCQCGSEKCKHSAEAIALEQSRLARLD
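Readings reflect AlphaScreen signal from monomethyl-H3K9 antibody detection. HMT at 20 nM; substrate b-H3K9 500 nM; cofactor SAM 20 uM; 2 h RT reaction; compounds tested as titrations in qHTS with 15 min preincubation.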
JMJD2A Tudor: JMJD2A Tudor domain (human) inhibition. O75164. AlphaScreen JMJD2A-Tudor / H3K4me3 peptide binding. AID 504339. Potency, µM (top dose mostly 114 µM), without a hit: top-dose activity change, negative = inhibition, usual class: inhibitors. 390,000 tested, 4.4% active; also: potency is read from the fitted curve at half-maximal effect; % is scaled to controls: 0 for no effect and ±100 for the full control effect; nearly all actives have a fitted effect of over 50% in size
Six1-Eya2 inh: inhibitors of human Six1/Eya2 interaction; Q15475+O00167; AlphaScreen GST-Six1/His-Eya2 binding, biochemical; stronger effect = lower value; activity change, % (test concentration not listed); 360,000 tested, 0.56% active; AID 651725; in the data active = activity change below about -65%; inconclusive = mostly about -30% to -63%; also: % is scaled to controls: 0 for no effect and ±100 for the full control effect
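AlphaScreen with GST-Six1 and His-Eya2 (5X mix: 250 nM and 500 nM), glutathione donor and nickel acceptor beads; buffer 50 mM Tris pH 8.0, 300 mM NaCl, 1 mM TCEP; 1 h at 37 C in the dark.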
CtBP-E1A blk: blocks the CtBP interaction with E1A; AlphaScreen GST-E1A/His-CtBP binding, 1536-well; stronger effect = lower value; activity change, % (no concentration beside the values); 340,000 tested, 0.49% active; in the data active = activity change below about -65%; inconclusive = mostly about -30% to -63%; also: % is scaled to controls: 0 for no effect and ±100 for the full control effect
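GST-E1A and His-tagged CtBP (125 nM each as 5X stock) were preincubated with pin-transferred compound for 2 h at 37 °C in the dark, then glutathione donor and nickel acceptor beads were added for 1 h before AlphaScreen reading.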
Starred values were filed as active, the others as inactive; ? = inconclusive; nt = no result given; ! = not confirmed by another sample; [ ] = dose if it differs, or a comment. Unless noted, calls follow the shape of the dose curve; as a rule, active = well fitted inhibition curve with a large enough effect; inconclusive = small, poorly fitted or top-dose-only effect; inactive = no such curve, though single readings can be large or run the other way.

SMILES	HP1b binding inh	BAZ2B block	G9a block	JMJD2A Tudor	Six1-Eya2 inh	CtBP-E1A blk
Cc1cc2nnc(SCC(=O)Nc3cccc(S(=O)(=O)N4CCOCC4)c3)n2c2ccccc12	15%	12%	50µM*	-11%	?	?
CCOc1ccc(CCNC(=O)c2c(C)oc3ncn(CC(C)C)c(=O)c23)cc1	40%	8%[57.1 µM]	-21%[59 µM]	-9%	nt	nt
O=C(Nc1ccc(Cl)c(Cl)c1)N[C@@H]1CC[C@@H](CCn2cc(C3CCCCC3)nn2)O[C@@H]1CO	nt	nt	nt	nt	-6	-1
O=C1Cc2cc(NS(=O)(=O)c3ccc([N+](=O)[O-])cc3)cc3c2N1CCC3	-1%	-15%	45µM*	-25%	-4	5
CC1CCN(CCNC(=O)c2ccc3c(=O)n(Cc4ccc(Cl)cc4)c(=S)[nH]c3c2)CC1	28%	?	11%	-16%	-7	nt
CCC(=O)N1CCc2cc(Br)cc(S(=O)(=O)N3CCCC(C(=O)Nc4ccc(C(C)C)cc4)C3)c21 (stereo not given)	6%	2%	-30%[59 µM]	-26%	nt	nt
Cc1ccc(-n2cc(CNCC3CC(=O)N(C4CC4)C3)c(-c3cccc(C)c3)n2)cc1 (stereo not given)	25%	-6%	nt	-11%	-6	nt
COc1ccc(-c2csc(N(CC(C)C)C(=O)c3ccco3)n2)cc1	17%	?	5%[0.501 µM]	6%	-3	-2
CCOc1ccc(-n2c(O)c(/C=N/NC(=O)C3COc4ccccc4O3)c3ccccc3c2=O)cc1 (stereo not given)	14%	-30%	12%[59 µM]	-33%	-21	-8
O=C(O)CN1C(=O)/C(=C\c2cc(Br)ccc2OCc2ccc([N+](=O)[O-])cc2)SC1=S	-38%	45µM*	20µM*	56µM*	-5	4
Cc1nc(N=Nc2cc(S(=O)(=O)O)c3cc([N+](=O)[O-])cc(S(=O)(=O)O)c3c2)c(COP(=O)(O)O)c(C=O)c1O	nt	nt	3.5µM*	nt	nt	nt
CCOC(=O)C1=C(CSc2nc3c(cc2C#N)CN(C)CC3)OC(N)=C(C#N)C1c1ccc(F)cc1 (stereo not given)	-7%	?	40µM*	?	-26	-1
COCc1nnc(NC(=O)c2ccc(NC(=O)C(C)C)cc2)s1	33%	7%	11%[59 µM]	-4%	0	6
CC(=O)/C=C1/C(=O)Nc2ccccc21	16%	1%	11µM*	-26%	-4	7
O=C(O)CCCCCn1c(O)c(C=C2N=c3ccccc3=N2)sc1=S	-2%	50µM*	8.9µM*	-32%	-8	7
COCCCn1c(=O)c2sccc2n(Cc2ccccc2)c1=O	29%	5%	nt	-1%	-25	-15
Cc1ccc2occ(CC(=O)Nc3c(C(=O)Nc4ccc(Cl)cc4)oc4ccccc34)c2c1	41%	-3%	0%[59 µM]	-9%	nt	nt
COc1cc(CN2CCN(S(=O)(=O)c3ccc(F)cc3)CC2)cc(OC)c1OC	?	5%	7.9µM*!	7.9µM*	-1	14
CC(C)c1cc(CNC(=O)CC2C(=O)NCCN2CC2CCCCC2)on1 (stereo not given)	40%	-2%	50µM*	-15%	7	2
O=C(CSc1n[nH]c(-c2cccnc2)n1)Nc1ccccc1	53%	11%	12%[59 µM]	-5%	-2	11
COc1cc(/C=N/NC(=O)CCN2CCN(Cc3ccccc3)CC2)cc(OC)c1OC	2%	0%	15%[59 µM]	-24%	-10	-4
COn1c(=S)[nH]c2ccccc2c1=O	12%	-9%	?	89µM*	-3	-3
Cc1cc(C(c2cc(C)c(N)c(C)c2)c2ccco2)cc(C)c1N	79µM*	nt	nt	79µM*	?	4
Cc1cccc(N2CCN(S(=O)(=O)c3ccc4c(c3)C(C)(C)C(=O)N4C)CC2)c1C	-18%	50µM*	nt	?	-18	?
Cc1ccc(N2CN=c3s/c(=C\c4cccnc4)c(=O)n3C2)cc1	40%	-5%	8%	-9%	-2	-2
SMILES	HP1b binding inh	BAZ2B block	G9a block	JMJD2A Tudor	Six1-Eya2 inh	CtBP-E1A blk
C=CCN1N=C(c2ccc(Cl)s2)CSC1=O	45%	13%	-11%[59 µM]	16%	12	9
COc1ccc2[nH]c(O)c(N=NC(=O)c3ccc(NS(=O)(=O)c4cccs4)cc3)c2c1	24%	50µM*	-3%[12.7 µM]	?	?	-2
CCn1cc(C(=O)NN)c(=O)c2cc(F)c(N3CCN(C)CC3)cc21	7%	-19%	-14%	-25%	1	nt
CC1CCCCC1NC(=O)c1cccc(S(=O)(=O)N2CCN(C)CC2)c1 (stereo not given)	7%	-6%	45µM*	-19%	10	1
COc1ccc(-c2ccc(-c3noc(-c4cc(OC)cc(OC)c4)n3)c(OC)n2)cc1	36%	0%	15%[59 µM]	8%	nt	nt
COC(=O)C1CCN(S(=O)(=O)CCNC(=O)c2cccc(OC)c2)CC1	18%	9%	35µM*	-2%	1	10
O=c1c2cc(N3CCOCC3)ccc2[nH]c(=S)n1CCCN1CCCCCC1	20%	-5%	-12%[12.7 µM]	-1%	0	-9
CC1CCC/C(=C\c2ccc(O)cc2)C1=O (stereo not given)	22%	nt	nt	-6%	1	nt
Clc1ccc(OCCN2CCCCC2)c(Cl)c1	45µM*	50µM*	11µM*	5.6µM*	-1	5
COc1ccc(OC)c(NC(=O)N2CCN(S(=O)(=O)c3ccc4c(ccn4C)c3)CC2)c1	-11%[57 µM]	?	-32%[59 µM]	?	nt	nt
NC[C@H]1O[C@@H](n2cnc3c(N)ncnc32)[C@H](O)[C@@H]1O	nt	nt	2%[59 µM]	nt	nt	nt
O=C1c2c(O)cc(O)cc2O[C@@]12c1c(cc(O)c3c1O[C@H](c1ccc(O)cc1)[C@@H](O)C3)O[C@@H]2c1ccc(O)cc1	16%	?	50µM*	-32%	-7	-13
CCc1ccc(-n2nc3cc(C)c(NC(=O)c4cc(OC)cc(OC)c4)cc3n2)cc1	6%	?	5.6µM*	-31%	nt	nt
CS(=O)(=O)c1ccc(Cl)c(NC(=O)CSc2n[nH]c(-c3cccs3)n2)c1	30%	5%	21%[2.33 µM]	-14%	-17	-14
CC1CN(c2nnc(NC(=O)c3ccccc3)s2)CC(C)O1 (stereo not given)	25%	-11%	56µM*	-20%	0	nt
CCCC(=O)NNC(=O)CCC(=O)Nc1ccccc1Cl	28%	-10%	-4%	-9%	2	2
CCOC(=O)c1c(-n2c(C)cc(C=O)c2C)sc2c1CCCC2	-30%	?	?	56µM*	-13	-7
O=C(N/N=C/c1ccc2c(c1)OCO2)c1cc(-c2ccncc2)nc2ccccc12	23%	-35%	9%[59 µM]	-3%	?	-12
O=C(CSc1nnc(NC2CCCCC2)s1)NN1C(=O)NC2(CCCCC2)C1=O	39%	-2%	45µM*	?	15	19
CCOc1cc(/C=N/NC(=O)c2cc(C)n(-c3ccc(F)cc3)c2C)ccc1O	-1%	?	nt	-34%	-21	nt

Assay outcomes deposited in PubChem by National Center for Advancing Translational Sciences (NCATS).
